# High-throughput results: PubChem, National Center for Advancing Translational Sciences (NCATS)
# Only some compounds are listed: those with a hit (about 19% of all), similar ones and a draw of the others.
# IL1B secr inh = blocks inflammasome-driven IL-1 beta release; THP-1 LPS/ATP IL-1B secretion, AlphaLISA, 16 h; hits give low values; activity change, % at 57.5 µM; 360,000 compounds, 4.7% hits; AID 743279; in the data active = activity change below about -50%; inconclusive = mostly about -30% to -49%; also: % is scaled to controls: 0 for no effect and ±100 for the full control effect
#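 Secreted IL-1B measured by AlphaLISA bead assay after 16 h compound exposure of THP-1 cells; compounds (final up to 57.5 uM) added 1 h before LPS (250 ng/mL) and ATP (1.25 mM) stimulation; lower signal means less secretion.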
# BCR signal inh = inhibitors of chronic active B-cell receptor signaling | ABC-DLBCL IkBa-CBG/CBR reporter, luminescence ratio, 4 h | Potency, µM (highest dose often 46.1 µM), inactives show at the top dose activity change, negative = inhibition, hits mostly inhibitors | 340,000 compounds, 0.05% hits; active = well fitted inhibition curve with a large enough effect in the signal ratio, with a control signal flat, not every such curve was filed as active; inconclusive = small, poorly fitted or top-dose-only effect, or effect the other way, or a change in a side signal; the % refers to the signal ratio;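 also: potency is read from the fitted curve at half-maximal effect; plate controls were basal doxycycline-induced cells for no effect and cells given 10 µM MG132 for full effect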
#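 TMD8 human ABC-DLBCL cells with doxycycline-inducible IκBα–green luciferase fusion and unfused red luciferase, in 0.5% FBS medium; compounds up to 46 uM, 4 h at 37C. Green/red luminescence ratio, filter-overlap corrected, fitted to concentration-response curves.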
# TDP1 cell noCPT = qHTS for Inhibitors of human tyrosyl-DNA phosphodiesterase 1 (TDP1): qHTS in cells in absence of CPT. Potency, µM (top dose mostly 46.2 µM), without a hit: at the top dose activity change, negative = growth inhibition, usual class: inhibitors. 420,000 compounds, 15% hits. DT40 Tdp1-/- hTDP1 cells, no CPT, ATP luminescence, 48 h; also: potency is read from the fitted curve at half-maximal effect; % is scaled to controls: 0 for no effect and ±100 for the full control effect; nearly all actives have a fitted effect of over 55% in size
#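 Chicken DT40 Tdp1-/- cells complemented with human TDP1, screened without camptothecin (DMSO vehicle only), 400 cells/well. Compounds pin-transferred, cells incubated at 37 °C for at least 48 hr. Growth read as ATP-dependent luminescence (CellTiter-Glo, 30 min at RT).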
# SW480 rereplic = induces DNA re-replication in SW480 colon adenocarcinoma cells | SW480 DNA re-replication, Hoechst DNA content imaging, 48 h | Potency, µM (top dose mostly 46.1 µM), for the others: top-dose re-replication activation, usual class: activators | 340,000 compounds, 1.8% hits | AID 624297; also: potency is read from the fitted curve at half-maximal effect; % of control where 0% means no effect; nearly all actives have a fitted effect of over 55% in size
#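 Compounds, transferred as 23 nL by pin tool, were incubated with cells for 48 hr; DNA content per nucleus was then quantified by Hoechst staining and fluorescence plate imaging.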
# MCF10A rerep = DNA re-replication induction in MCF 10a cells; MCF 10A DNA re-replication, Hoechst nuclear intensity, 48 h; Potency, µM (top dose mostly 46.1 µM), for inactives: top-dose activity, positive = re-replication, usual class: activators; 350,000 compounds, 2.9% hits; also: potency is read from the fitted curve at half-maximal effect; % of control where 0% means no effect; nearly all actives have a fitted effect of over 50% in size
# TDP1 cell CPT = DT40-hTDP1 cell growth loss with CPT | chicken DT40 Tdp1-/-;hTDP1 cells + 20 nM CPT, ATP luminescence, 48 h | Potency, µM (series often up to 46.2 µM), without a hit: at the top dose activity change, negative = growth inhibition, most hits filed as inhibitors | 420,000 compounds, 12% hits; also: potency is read from the fitted curve at half-maximal effect; % is scaled to controls: 0 for no effect and ±100 for the full control effect; nearly all actives have a fitted effect of over 55% in size
#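 Chicken DT40 Tdp1-/- cells complemented with human TDP1, 400 cells/well, exposed to compounds plus 20 nM camptothecin for at least 48 h at 37 C; viability read as ATP content by CellTiter-Glo luminescence.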
# * = called active by the depositor; ? = inconclusive; . = not tested or not shown; ! = repeats disagree. Unless noted, calls follow the shape of the dose curve; as a rule, active = well fitted curve in the direction sought with a large enough effect; inconclusive = small, poorly fitted or top-dose-only effect, or another doubt; inactive = no such curve, though single readings can be large; an effect the other way counts as inactive or inconclusive.
SMILES,IL1B secr inh,BCR signal inh,TDP1 cell noCPT,SW480 rereplic,MCF10A rerep,TDP1 cell CPT
COC(=O)Nc1ccc2[nH]cc(CCNC(C)=O)c2c1,.,.,-25%,.,.,?
Cc1cc(C)cc(-n2c(C)cc(C(=S)N3CCOCC3)c2C)c1,-54*,?,12µM*,2%,0%,?
COc1ccc(OC)c(NC(=O)Cn2cc(C#N)c3ccccc32)c1,34,0%,-2%,24%,25%,0%
O=C(CCc1ccccc1)N1CCN(S(=O)(=O)c2cccs2)CC1,-6,1%,-18%,-4%,0%,3%
Cc1ccc(Nc2c(-c3c[nH]c4ccccc34)nc3ccccn23)cc1,.,.,21µM*,.,.,13µM*
O=C(CS(=O)(=O)c1ccc(F)cc1)Nc1nnc(-c2ccccc2Cl)o1,9,0%,-4%,-4%,17%,-11%
CN(CC(=O)Nc1ccccc1Cl)C(=O)COC(=O)c1nc(Cl)c(Cl)c(Cl)c1Cl,-67*,?,?,?,5.8µM*,?
COc1cc(NC(=O)Cn2nc3c(cc2=O)CC(C)CC3)cc(OC)c1OC (configuration not stated),.,.,-26%,.,.,-15%
CCc1c(C)nc(N2CCN(c3ccc(Cl)cc3)CC2)[nH]c1=O,-14,3%,?,-5%,2%,?
C[C@@H]1CN([C@@H](C)CO)C(=O)c2cc(Br)cnc2O[C@H]1CN(C)C(=O)Nc1ccc(F)cc1,9,.,-6%,.,.,-1%
Cn1cnc(S(=O)(=O)N2CCC(C(=O)NCc3ccccc3)CC2)c1,.,.,-14%,.,.,23%
COc1cccc(OC)c1C(=O)Nc1ccccc1C(=O)N1CCCCCC1,1,-2%,-1%,-8%,-2%,-3%
CCC(CC)NC(=O)CCCSc1nc2ccccc2[nH]1,-6,1%,?,-59%,1%,3%
COc1ccc([C@H]2CC(=O)C[C@@H](CCn3cc(-c4ccccn4)nn3)O2)cc1,22,.,-26%,.,.,-15%
CSc1cccc(NC(=O)CCCn2c(=O)c3cccn3c3cccnc32)c1,-23,-1%,21µM*,-9%,5%,?
CCc1ccc(Nc2cc(=O)n(C3CCCCC3)c(=O)[nH]2)cc1,-4,?,-72%,?,19%,?
N#Cc1cc2cc3c(cc2nc1NCCNC(=S)NCCCN1CCOCC1)OCO3,-19,?,?,?,21µM*,-28%
NC(=O)CC(NC(=O)Cc1ccc(Br)cc1)c1ccc(N2CCCCCCC2)c([N+](=O)[O-])c1 (configuration not stated),-2,19%,-23%,12%,?,?
O=C(CCn1c(=O)sc2ccccc21)NC1CCCCC1,0,-3%,20%,-16%,14%,-12%
Cc1ccc(-c2nn(CC(=O)NCc3cc(-c4nn(C)c(=O)c5ccccc45)ccc3C)c(=O)c3ccccc23)cc1,38,-8%,13µM*,6.5µM*,9.2µM*,15µM*
Cc1ccc(S(=O)(=O)CCC(=O)N2CCN(c3nc4c(C)c(Cl)ccc4s3)CC2)cc1,.,?,3.3µM*,.,.,2.6µM*
CCOC(=O)N1CCC(NC(=O)c2cc3cc4cc(OC)ccc4nc3o2)CC1,?,7%,21µM*,-5%,14%,?
O=C(CNC(=O)c1ccc(S(=O)(=O)N2CCCC2)cc1)N/N=C/c1ccccc1Cl,-19,?,13µM*,15%,4%,?
O=C(NN=Cc1c(O)ccc2ccccc12)c1ccc2c(c1)OCO2,170,?,2.6µM*,21µM*,12µM*,5.8µM*
CCCN1CCN(C(=O)CCCn2c(C)c3cnn(-c4ccccc4)c(=O)c3c2C)CC1,-22,?,1%,0%,19%,-21%
SMILES,IL1B secr inh,BCR signal inh,TDP1 cell noCPT,SW480 rereplic,MCF10A rerep,TDP1 cell CPT
COc1ccc(/C=C2\SC(N3CCc4ccccc4C3)=NC2=O)cc1OC,-29,-4%,?,69%,3.7µM*,0%
O=C1CCCC/C1=C\Nc1ccc(C(=O)O)c(O)c1,-11,-24%,-2%,-6%,2%,-12%
CCn1cc(C(=O)O)c(=O)c2cc(F)c(N3CCN(C(=S)Nc4ccccc4OC)CC3)cc21,-16,?,?,-2%,0%,-18%
COCc1cc(C)nc2sc(C(=O)OC(C)C)c(N)c12,-15,11%,?,?,21µM*,-23%
C[N+]1(CC(=O)c2ccc(F)cc2)CCc2ccccc2C1 (configuration not stated),.,.,-21%,.,.,-11%
COc1ccc(-c2[nH]c(-c3ccc4c(c3)OCO4)nc2-c2ccccc2)cc1,-64*,?,?,?,?,?
Cc1cc(C(=O)N/N=C/c2ccc([N+](=O)[O-])s2)c2ccccc2n1,-79*,-27%,15µM*,25%,?,26µM*
CC(C)C[C@@H](COCc1ccc(C(F)(F)F)cc1)N1CCN(C(=O)c2ccc(C(F)(F)F)cc2)CCC1=O,-76*,.,?,.,.,?
CCOC(=O)C(=CNc1ccc(NC2=NCC(C)S2)cc1)C(=O)OCC (configuration not stated),-7,-9%,6.5µM*,1%,5%,9.2µM*
Cn1c(CCN2CCCC2)nc2cc(NC(=O)COc3ccc(Cl)cc3)ccc21,0,.,16µM*,.,.,?
O=C(Nc1nc(-c2ccccc2)cs1)c1ccc(N2CCOCC2)c([N+](=O)[O-])c1,?,?,8.2µM*,3%,?,15µM*
O=C(NCc1ccc2c(c1)OCO2)c1ccc(COc2cc(Cl)ccc2Cl)o1,?,20%,-1%,10%,19%,-28%
CCOC(=O)c1c(C(C)(C)C)oc2ccc(O)cc12,8,?,23µM*,-2%,-4%,21µM*
O=C(Nc1cc(S(=O)(=O)N2CCOCC2)ccc1N1CCOCC1)c1cc2c(s1)CCC2,-57*,11%,23µM*,-3%,-1%,-1%
O=C(CCn1c(=O)c2cccn2c2cccnc21)NCc1ccc(Cl)cc1,.,.,?,.,.,-15%
Cc1onc(-c2c(Cl)cccc2Cl)c1C(=O)Nc1ccc(N2CCOCC2)cc1,33,-10%,2%,-11%,-1%,7%
Cc1cccc(C)c1Cn1c(C)c(C(=O)NCc2ccc(C#N)cc2)sc1=O,-8,.,18µM*,.,.,?
CCn1c(SCC(=O)Nc2ccccc2OC)nc2ccccc2c1=O,-72*,0%,?,27%,?,?
